In all, about 360,000 compounds went through this assay and about 780 (0.22%) were called active. This is one part of a sample in which actives are shown more often than they occur. Rule as the data show it: active = inhibition above about 8.5% (passing the limit was not always enough); inconclusive = no clear call, values can overlap the other calls.
These molecules were tested on Mycobacterium tuberculosis FadD28 fatty-acid-AMP ligase (assay: inhibitors of FadD28 bisubstrate probe binding, primary screen, biochemical, fluorescence polarization, single point (AID 588549)). Settings: at 12.5 µM, stronger effect = higher value.

**Q.** Which inhibition does the source give for `COC(=O)[C@H](C(C)C)n1c(C)c(C(C)=O)c(C(C)=O)c1C` here?
**A.** -1.13% (inactive)

**Q.** How did the inhibition turn out when `O=C(Nc1cc(=O)[nH]c2ncnn12)c1ccccc1Cl` was run?
**A.** 0.264% (inactive)

**Q.** With `Cc1cc(-c2ccc(C)c(S(=O)(=O)Nc3ccc(S(N)(=O)=O)cc3)c2)on1` as the molecule, how does the inhibition read?
**A.** 14.4% (active)

**Q.** `N#Cc1ccc(C(=O)OCC(=O)NC(=O)NC2CCCCC2)cc1` was tested. Which inhibition did it give?
**A.** -1.55% (inactive)

**Q.** With `COC(=O)C1=C(C)N(C(C)c2ccccc2)C(=O)/C1=C\c1ccco1` (centres undefined) as the molecule, how does the inhibition read?
**A.** -2.87% (inactive)

**Q.** With `CCS(=O)(=O)Nc1ccc(C2=NN(S(=O)(=O)c3ccc(F)cc3)C(c3ccco3)C2)cc1` (centres undefined) as the molecule, how does the inhibition read?
**A.** -3.77% (inactive)

**Q.** For `CC1=CC2=NC(=O)CC(C)(C(=O)N(CC(=O)NC(C)(C)C)Cc3ccccc3)N2C=C1` (centres undefined), which inhibition is on record?
**A.** 0.336% (inactive)

**Q.** Which inhibition does the source give for `Cc1cc(C)c(C#N)c(SCC(=O)N(CC(C)C)C2CCS(=O)(=O)C2)n1` (centres undefined) here?
**A.** -3.78% (inactive)

**Q.** `CCC(=O)Nc1nnc(S(=O)(=O)N(CC(C)C)c2ccccc2)s1` was tested. Which inhibition did it give?
**A.** -1.99% (inactive)

**Q.** For `CC(=O)c1nn(-c2cccc(C(F)(F)F)c2)c(=O)[nH]c1=O`, which inhibition is on record?
**A.** -2.32% (inactive)

**Q.** How did the inhibition turn out when `CC(C)CNC(=O)C(=O)NCC(c1ccc2c(c1)OCO2)N1CCOCC1` (centres undefined) was run?
**A.** -1.64% (inactive)

**Q.** Which inhibition does the source give for `Cc1ccc(NC(=O)CSCC(=O)NC2CCCCC2)cc1` here?
**A.** 1.13% (inactive)

**Q.** Which inhibition does the source give for `COc1cccc(C2CC(c3ccccc3)=NN2S(=O)(=O)c2ccccc2)c1OC` (centres undefined) here?
**A.** 9.71% (active)

**Q.** For `c1ccc(CCN2CN=C(Nc3nc4ccccc4o3)NC2)cc1`, which inhibition is on record?
**A.** -1.13% (inactive)

**Q.** For `Cn1c(=O)n(CCc2ccccc2)c(=O)c2c1nc1n2CCCN1c1ccccc1`, which inhibition is on record?
**A.** -3.89% (inactive)

**Q.** For `CC(C(=O)N1CCOCC1)N1c2cccc3cccc(c23)S1(=O)=O` (centres undefined), which inhibition is on record?
**A.** -1.36% (inactive)

**Q.** For `CCCS(=O)(=O)Nc1c(C(=O)O)[nH]c2ccccc12`, which inhibition is on record?
**A.** 1.47% (inactive)

**Q.** With `O=Nc1c(O)cc(O)c2ccccc12` as the molecule, how does the inhibition read?
**A.** -1.75% (inactive)

**Q.** With `O=C(OCc1ccc([N+](=O)[O-])cc1)C1CC(=O)N(Cc2ccccc2Cl)C1` (centres undefined) as the molecule, how does the inhibition read?
**A.** -0.71% (inactive)

**Q.** How did the inhibition turn out when `COc1cc(-c2nnn(CC(=O)NCc3ccccc3)n2)cc(OC)c1OC` was run?
**A.** 0.0025% (inactive)

**Q.** For `CCCC(=O)Nc1ccc2c(c1)nc1n2CCSC1`, which inhibition is on record?
**A.** -0.77% (inactive)

**Q.** `COc1ccc(C(=O)NCC2CCCCC2)cc1S(=O)(=O)N1CCCC1` was tested. Which inhibition did it give?
**A.** -0.215% (inactive)

**Q.** Which inhibition does the source give for `CC(=O)Nc1cccc(/C(C)=N/NC(=O)c2c(-c3ccccc3Cl)noc2C)c1` here?
**A.** -2.25% (inactive)

**Q.** Which inhibition does the source give for `Cc1noc(C)c1-c1ccc(C(=O)NCc2ccncc2)c2occc12` here?
**A.** -2.15% (inactive)
